The panel holds about 79,000 compounds, 15% with a hit somewhere; the sample as a whole holds those more often. Cut-off read from the data, not from the text of the source: active = growth inhibition above about 70%; inactive = the rest.
Tests used:
[1] = NCI Yeast Anticancer Drug Screen. Data for the rad50 strain (AID 155);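 note: 0% = growth of vehicle-only cultures of the same strain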; conditions: S. cerevisiae rad50 strain growth inhibition; at 50.0 µM; active compounds read high
Procedure, shortened: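 Genetically altered yeast (DNA repair pathway); compound treatment; growth inhibition vs vehicle ctrl.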

[2] = NCI Yeast Anticancer Drug Screen. Data for the mec2-1 strain (AID 157); conditions: S. cerevisiae mec2-1 strain, at 50.0 µM, active compounds read high
Procedure, shortened: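 Readout is yeast growth inhibition, normalised to vehicle-treated controls, in the mec2-1 strain exposed to compound.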

[3] = NCI Yeast Anticancer Drug Screen. Data for the sgs1 mgt1 strain (AID 161);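 note: 0% = growth of cultures given vehicle only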; conditions: S. cerevisiae sgs1 mgt1 strain, at 50.0 µM, active compounds read high
Procedure, shortened: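 Yeast cells carrying a defined DNA-repair defect were exposed to test compounds. Growth inhibition was measured relative to vehicle-treated controls.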

[4] = NCI Yeast Anticancer Drug Screen. Data for the cln2 rad14 strain (AID 165);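 note: 0% = growth equal to vehicle treated cultures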; conditions: S. cerevisiae cln2 rad14 strain, at 50.0 µM, active compounds read high
Procedure, shortened: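 Relative to vehicle controls, growth inhibition of compound-treated cln2 rad14 yeast was recorded.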

[5] = NCI Yeast Anticancer Drug Screen. Data for the bub3 strain (AID 167); conditions: S. cerevisiae bub3 mutant strain, at 50.0 µM, active compounds read high
Procedure, shortened: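 Yeast carrying a defined mutation is treated with each compound, and growth is compared with that of vehicle-exposed cells to give inhibition.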

[6] = NCI Yeast Anticancer Drug Screen. Data for the mlh1 rad18 strain (AID 175); conditions: S. cerevisiae mlh1 rad18 strain growth inhibition; at 50.0 µM; active compounds read high
Procedure, shortened: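 Test agents were incubated with a yeast strain of defined genotype (DNA damage repair defect). Inhibition of growth was derived by comparison with vehicle-exposed cultures.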

Measured: growth inhibition

CCN(CC)CCCNc1cc(OC)c(Cl)c2cccnc12
inactive: [1] 22.2% | [2] 9.1% | [3] 38% | [4] 35.9% | [5] -19.8% | [6] 28.7%

CO/N=C1/c2sccc2[C@H](NC(=O)C(Cc2ccccc2)NC(=O)OC(C)(C)C)[C@@H]1O (stereo partly drawn)
inactive: [1] -18.2% | [2] -13.1% | [3] -14% | [4] -11.9% | [5] -2.35% | [6] 13.7%

NS(=O)(=O)c1cccc([N+](=O)[O-])c1
inactive: [1] 21.1% | [2] 5% | [3] 6.7% | [4] 5.95% | [5] -2.5% | [6] -13.1%

CC(=O)OCCC12CCC(CC1Cl)C2(C)C (stereo not drawn)
inactive: [1] -1.45% | [2] -9.7% | [3] 9.85% | [4] 24.7% | [5] -3.05% | [6] -3.55%

O=c1[nH]c(=O)n(C2OC(CF)C(O)C2O)cc1N1CCOCC1 (stereo not drawn)
inactive: [1] 16.9% | [2] 18% | [3] 18% | [4] 17.7% | [5] 19.5% | [6] 33%

C/C(=N\NC(N)=O)C(C)(C)O
inactive: [1] 26.8% | [2] 16.9% | [3] 7.7% | [4] 12.4% | [5] 11.5% | [6] 13.6%

Cc1cccc(C(C)C)c1NC(=O)/C(Cc1c([N+](=O)[O-])cccc1[N+](=O)[O-])=N/NC(=O)CC#N
inactive: [1] -0.15% | [2] -3.6% | [3] 13.8% | [4] 11.2% | [5] -23.2% | [6] 4.8%

NC1CC(=O)C(CC2C(=O)CC(N)CC2=O)C(=O)C1 (stereo not drawn)
inactive: [1] -1.3% | [2] 0.05% | [3] 3.35% | [4] -1.8% | [5] -1.15% | [6] -3.65%

COC(=O)c1ccccc1-c1ccccc1[N+](=O)[O-]
inactive: [1] 3.15% | [2] -1.75% | [3] 2.5% | [4] 2.6% | [5] -7.35% | [6] -3%

O=C1CCCC(c2ccccc2)O1 (stereo not drawn)
inactive: [1] -3.1% | [2] -14.2% | [3] 5.2% | [4] -67.5% | [5] -27.4% | [6] 14.7%

N#C/C(=C\c1c(Cl)cccc1Cl)c1nc(-c2ccc(Cl)cc2)cs1
inactive: [1] -32.4% | [2] -40.6% | [3] -25.5% | [4] -23.6% | [5] -17.4% | [6] -32.9%

Cc1ccc(C2=Nc3cccc4cccc(c34)N2)cc1
inactive: [1] -40% | [2] -71.7% | [3] -26.3% | [4] 11.1% | [5] -2.2% | [6] -8.85%

O=C1c2ccccc2C(=O)N1CC(O)COCc1ccccc1 (stereo not drawn)
inactive: [1] -17.8% | [2] -25.8% | [3] -31.7% | [4] -15.9% | [5] 25.6% | [6] -6.55%

C/C(CC(O)(C(F)(F)F)C(F)(F)F)=N\O
inactive: [1] -29.8% | [2] -51.2% | [3] -20.4% | [4] -15.9% | [5] -19.5% | [6] -5.65%

CCCCCCCCCO/N=C\c1c2c(O)c3c(O)c(C)c4c(c3c1O)C(=O)C(C)(O/C=C\C(OC)C(C)C(OC(C)=O)C(C)C(O)C(C)C(O)C(C)/C=C\C=C(\C)C(=O)N2)O4 (stereo not drawn)
inactive: [1] -1.15% | [2] 19.9% | [3] 11.5% | [4] -13.9% | [5] -6.6% | [6] 30.8%

COc1ccc(/C=N/Nc2nc(C)c(C)s2)cc1
inactive: [1] 30.9% | [2] 18.4% | [3] 53.4% | [4] 11.4% | [5] 7.35% | [6] 55.8%

CCOC(=O)C12CCCC1(O)N(NC(=O)c1ccccc1)C(C)=C2C(=O)OC (stereo not drawn)
inactive: [1] 10.8% | [2] 21.6% | [3] 6.3% | [4] -56.5% | [5] 2.95% | [6] -10.2%

COc1ccc(NC2CC(C)N(C(=O)c3ccccc3)O2)cc1 (stereo not drawn)
inactive: [1] -42.1% | [2] -37.2% | [3] -19.1% | [4] 12.3% | [5] -21.6% | [6] -19.2%

COc1cc(CC(=O)O)c(Br)cc1C
inactive: [1] 5.95% | [2] 20.9% | [3] 4.15% | [4] 0.05% | [5] -0.85% | [6] -2.65%

CC1C(O)CC23COC(=O)C2=CCCC3C1(C)CCC1COC(=O)C1 (stereo not drawn)
inactive: [1] -5.05% | [2] -21.9% | [3] 17.9% | [4] 5.85% | [5] -10.4% | [6] 7.45%

Cc1nn(-c2ccccc2)c2oc3ccccc3c(=O)c12
inactive: [1] -25.6% | [2] -7.4% | [3] -35.5% | [4] -29.5% | [5] -20.9% | [6] -31.1%

O=C(CC(=O)C(F)(F)F)Nc1cccc2ccccc12
inactive: [1] 6.65% | [2] -3.1% | [3] 10.6% | [4] -84.5% | [5] 0.1% | [6] 1.05%

CNc1ccccc1C(=O)N/N=C/c1cccc([N+](=O)[O-])c1
inactive: [1] -0.9% | [2] 1.05% | [3] -39% | [4] -8.6% | [5] 32.5% | [6] -8.9%

NCCCNC/C=C/CNCCCN
inactive: [1] 25.8% | [2] -0.5% | [3] 2.7% | [4] 11.2% | [5] -0.8% | [6] -2.45%

CCON=C1C(C)(C)C(C)(C)C(C)(C)C1(C)C
inactive: [1] -13.4% | [2] 0.2% | [3] -24.6% | [4] 37.4% | [5] -16.1% | [6] -2.05%

Cn1c([N+](=O)[O-])cnc1COc1ccc(OCc2ncc([N+](=O)[O-])n2C)cc1
inactive: [1] 4.45% | [2] -20.1% | [3] -0.55% | [4] 27.6% | [5] 0.4% | [6] -2.7%

Cn1nnc(C(=O)O)n1
inactive: [1] -7.75% | [2] -4.35% | [3] -4.7% | [4] -19.8% | [5] -11.4% | [6] -10.8%

CN(C)CC(O)C(=O)O (stereo not drawn)
inactive: [1] -12.7% | [2] 20.4% | [3] -5.6% | [4] 7.45% | [5] 3.7% | [6] -13.8%

COc1cc(NC(=O)Nc2cccc(C(C)=O)c2)c(OC)cc1Cl
inactive: [1] -10.5% | [2] 11% | [3] 0.75% | [4] -14.4% | [5] 6.35% | [6] -9.15%

C1=Cc2ccccc2/C1=C\C=C\c1ccccc1
inactive: [1] 19.1% | [2] 8.75% | [3] -2.35% | [4] -11.4% | [5] 2.8% | [6] 18.1%

CNC(=S)N(C1CCCCC1)C1CCCCC1
inactive: [1] 26% | [2] -13.4% | [3] -2.2% | [4] -15% | [5] -10.1% | [6] 37%

NC(=S)NNCC(=O)CC(O)(C(F)(F)F)C(F)(F)Cl (stereo not drawn)
inactive: [1] -21.2% | [2] -6.95% | [3] -21.6% | [4] -21.9% | [5] 21.4% | [6] -0.65%

CN1C(=O)C=C(C=Nc2ccc(-c3ccccc3)cc2)C2CCCCC21 (stereo not drawn)
inactive: [1] 0.85% | [2] -8.75% | [3] -8.05% | [4] 6.55% | [5] 11.5% | [6] 6.75%

CC(NC(=O)Nc1ccccc1Cl)c1ccccc1 (stereo not drawn)
inactive: [1] -2.05% | [2] 17.6% | [3] 1.5% | [4] -10.8% | [5] 34% | [6] 11.1%

CCCCOc1ccc(CCOC(C)=O)cc1
inactive: [1] 6.5% | [2] -14.4% | [3] 1.7% | [4] -25.3% | [5] -15% | [6] -20.8%

CNC(=O)N(C)COC
inactive: [1] -2.65% | [2] -10.9% | [3] 2.55% | [4] -0.7% | [5] -40.8% | [6] -5.1%

O=C(O)C(Oc1ccccc1)Oc1ccccc1
inactive: [1] -24.7% | [2] -13.2% | [3] -11.8% | [4] 5.85% | [5] 6.6% | [6] -4.95%

O=C1N/C(=N\OCCc2ccccc2)CC(NOCCc2ccccc2)N1 (stereo not drawn)
inactive: [1] -0.2% | [2] 18.8% | [3] 2.25% | [4] -11.6% | [5] 40.5% | [6] 7.5%

From PubChem BioAssay (NCI)
